Among the data in article PMC7862700, “An all-to-all approach to the identification of sequence-specific readers for epigenetic DNA modifications on cytosine” are binding signal values, retold here.

Holding throughout (assay): DAPPL (digital affinity profiling via proximity ligation, sequencing); 10 mM Tris-HCl pH 7.5, 50 mM NaCl, 1 mM DTT, 4% glycerol, room temperature, 30 min; GST-TFs on glutathione beads, 16-mer random dsDNA library, 0.1% formaldehyde crosslink after washing; high values mean tight binding
For one experiment, the target named is T1, FEV (Homo sapiens, UniProt Q99581 1-238).
T1 sequence: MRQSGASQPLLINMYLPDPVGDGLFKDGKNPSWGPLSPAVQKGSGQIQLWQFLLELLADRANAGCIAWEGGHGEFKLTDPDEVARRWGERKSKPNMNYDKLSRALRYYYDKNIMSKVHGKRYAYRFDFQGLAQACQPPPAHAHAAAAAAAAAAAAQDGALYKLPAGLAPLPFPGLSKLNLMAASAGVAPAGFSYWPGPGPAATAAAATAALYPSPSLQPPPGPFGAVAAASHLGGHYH
As to conditions: protein: recombinant; tags: N-terminal GST; dsDNA, one strand shown. The essentials: (§1)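 Pools of DNA-barcoded human transcription factors, expressed in yeast as GST fusions on glutathione beads and combined with a tag-only sample, were incubated with 200 nmole of a 16-mer random double-stranded DNA library. Incubation took 30 min at room temperature in Tris/NaCl/DTT/glycerol buffer and was followed by washing, 0.1% formaldehyde crosslinking, proximity ligation (BsaI/T4 ligase, 1 h, 37 °C), PCR amplification and sequencing on an Illumina NextSeq500. Binding signal is the ratio of a hexamer's read frequency for a factor to its frequency for the tag-only sample.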

In another experiment the target is ETV5 (Homo sapiens, UniProt P41161 1-510). As to conditions: protein: recombinant; tags: N-terminal GST; dsDNA, one strand shown. The method in brief: as §1
Chain of ETV5 (P41161 whole entry): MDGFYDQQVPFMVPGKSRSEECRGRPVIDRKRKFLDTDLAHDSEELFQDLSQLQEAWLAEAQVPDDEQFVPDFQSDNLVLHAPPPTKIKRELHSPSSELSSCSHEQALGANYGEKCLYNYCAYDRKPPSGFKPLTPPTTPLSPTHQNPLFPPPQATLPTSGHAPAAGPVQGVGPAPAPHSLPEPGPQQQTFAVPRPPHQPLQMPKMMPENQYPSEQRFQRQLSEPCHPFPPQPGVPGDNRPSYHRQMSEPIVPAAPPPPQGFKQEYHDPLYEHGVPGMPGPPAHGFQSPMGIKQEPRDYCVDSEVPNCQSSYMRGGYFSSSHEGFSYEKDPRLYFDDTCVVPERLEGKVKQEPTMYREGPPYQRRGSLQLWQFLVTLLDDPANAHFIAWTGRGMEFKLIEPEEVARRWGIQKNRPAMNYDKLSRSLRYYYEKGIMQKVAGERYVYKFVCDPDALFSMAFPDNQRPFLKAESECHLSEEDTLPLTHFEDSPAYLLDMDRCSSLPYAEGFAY
The target of a further experiment is HSF1 (Homo sapiens, UniProt Q00613 1-529). The following applies: protein: recombinant; tags: N-terminal GST; chain copies: 3; dsDNA, one strand shown. The essentials:
as §1

For a further experiment, the target named is T2, SPIC (Homo sapiens, UniProt Q8N5J4 1-248).
T2 sequence: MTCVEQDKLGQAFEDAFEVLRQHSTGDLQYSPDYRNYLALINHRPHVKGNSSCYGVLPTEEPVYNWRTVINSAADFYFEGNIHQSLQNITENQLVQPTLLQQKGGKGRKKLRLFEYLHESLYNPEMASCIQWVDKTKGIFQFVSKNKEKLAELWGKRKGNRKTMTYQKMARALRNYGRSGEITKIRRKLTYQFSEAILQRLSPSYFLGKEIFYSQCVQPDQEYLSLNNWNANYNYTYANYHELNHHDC
The following applies: protein: recombinant; tags: N-terminal GST; dsDNA, one strand shown. The essentials:
as §1

A further experiment addresses ELF4 (Homo sapiens, UniProt Q99607 1-663). As to conditions: protein: recombinant; tags: N-terminal GST; dsDNA, one strand shown. The method in brief: as §1
In another experiment the target is T3, ELK4 (Homo sapiens, UniProt P28324-2 1-405).
T3 sequence: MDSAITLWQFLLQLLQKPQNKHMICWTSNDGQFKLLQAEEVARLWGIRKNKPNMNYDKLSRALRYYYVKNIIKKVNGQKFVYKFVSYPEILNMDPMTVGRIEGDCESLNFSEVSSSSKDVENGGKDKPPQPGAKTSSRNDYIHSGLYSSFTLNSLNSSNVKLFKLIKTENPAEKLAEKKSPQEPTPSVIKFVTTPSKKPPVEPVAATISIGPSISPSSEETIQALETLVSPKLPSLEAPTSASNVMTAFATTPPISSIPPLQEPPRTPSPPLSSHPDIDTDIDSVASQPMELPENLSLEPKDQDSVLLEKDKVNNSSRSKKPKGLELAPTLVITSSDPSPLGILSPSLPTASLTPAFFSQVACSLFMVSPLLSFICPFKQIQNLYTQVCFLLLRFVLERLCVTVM
The following applies: protein: recombinant; tags: N-terminal GST; dsDNA, one strand shown. The essentials: as §1

A further experiment deals with T4, ETV2 (Homo sapiens, UniProt O00321 1-342).
T4 sequence: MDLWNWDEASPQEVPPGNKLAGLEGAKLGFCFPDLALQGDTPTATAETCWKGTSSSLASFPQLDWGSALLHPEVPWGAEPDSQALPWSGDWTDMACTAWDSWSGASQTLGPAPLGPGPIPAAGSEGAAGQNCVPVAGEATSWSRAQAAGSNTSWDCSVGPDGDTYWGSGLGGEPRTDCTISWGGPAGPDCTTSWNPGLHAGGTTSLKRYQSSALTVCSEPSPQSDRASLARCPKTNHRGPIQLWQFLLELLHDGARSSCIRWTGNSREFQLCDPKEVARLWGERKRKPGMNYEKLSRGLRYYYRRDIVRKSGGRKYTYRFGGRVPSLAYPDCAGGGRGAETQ
As to conditions: protein: recombinant; tags: N-terminal GST; dsDNA, one strand shown. The essentials:
as §1

The next experiment concerns the target T5, ELF3 (Homo sapiens, UniProt P78545 1-371).
T5 sequence: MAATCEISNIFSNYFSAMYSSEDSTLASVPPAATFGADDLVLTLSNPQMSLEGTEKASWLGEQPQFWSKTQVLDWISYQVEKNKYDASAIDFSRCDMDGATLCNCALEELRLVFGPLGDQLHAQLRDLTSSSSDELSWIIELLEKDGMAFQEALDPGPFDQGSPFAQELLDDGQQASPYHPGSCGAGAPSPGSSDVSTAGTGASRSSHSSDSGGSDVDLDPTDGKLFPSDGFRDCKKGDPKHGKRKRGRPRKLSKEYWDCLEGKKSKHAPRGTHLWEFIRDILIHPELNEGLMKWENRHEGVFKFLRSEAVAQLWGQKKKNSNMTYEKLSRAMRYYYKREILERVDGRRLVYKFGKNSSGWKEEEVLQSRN
The following applies: protein: recombinant; tags: N-terminal GST; dsDNA, one strand shown. The method in brief: as §1

For the next experiment, the target named is CRX (Homo sapiens, UniProt O43186 1-299). The following applies: protein: recombinant; tags: N-terminal GST; dsDNA, one strand shown. The essentials:
as §1

The next experiment has as its target ETV1 (Homo sapiens, UniProt P50549 1-477). As to conditions: protein: recombinant; tags: N-terminal GST; dsDNA, one strand shown. The essentials:
as §1

The target in the next experiment is T6, ERF (Homo sapiens, UniProt P50548 1-548).
T6 sequence: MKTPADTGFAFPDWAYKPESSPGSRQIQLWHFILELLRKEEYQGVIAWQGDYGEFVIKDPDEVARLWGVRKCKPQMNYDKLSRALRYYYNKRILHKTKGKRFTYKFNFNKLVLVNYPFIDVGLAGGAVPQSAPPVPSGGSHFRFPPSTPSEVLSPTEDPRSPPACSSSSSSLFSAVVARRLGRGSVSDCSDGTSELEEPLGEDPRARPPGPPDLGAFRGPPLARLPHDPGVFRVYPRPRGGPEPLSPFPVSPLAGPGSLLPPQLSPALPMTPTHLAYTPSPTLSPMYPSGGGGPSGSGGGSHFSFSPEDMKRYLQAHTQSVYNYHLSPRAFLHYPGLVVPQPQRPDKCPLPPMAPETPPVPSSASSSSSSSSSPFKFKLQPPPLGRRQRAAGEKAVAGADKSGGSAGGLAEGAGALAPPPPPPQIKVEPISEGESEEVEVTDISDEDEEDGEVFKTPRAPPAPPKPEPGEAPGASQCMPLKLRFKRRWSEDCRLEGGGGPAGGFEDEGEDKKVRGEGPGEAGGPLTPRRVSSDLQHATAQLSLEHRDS
As to conditions: protein: recombinant; tags: N-terminal GST; dsDNA, one strand shown. The method in brief:
as §1

The target in a further experiment is T7, ETV3L (Homo sapiens, UniProt Q6ZN32 1-361).
T7 sequence: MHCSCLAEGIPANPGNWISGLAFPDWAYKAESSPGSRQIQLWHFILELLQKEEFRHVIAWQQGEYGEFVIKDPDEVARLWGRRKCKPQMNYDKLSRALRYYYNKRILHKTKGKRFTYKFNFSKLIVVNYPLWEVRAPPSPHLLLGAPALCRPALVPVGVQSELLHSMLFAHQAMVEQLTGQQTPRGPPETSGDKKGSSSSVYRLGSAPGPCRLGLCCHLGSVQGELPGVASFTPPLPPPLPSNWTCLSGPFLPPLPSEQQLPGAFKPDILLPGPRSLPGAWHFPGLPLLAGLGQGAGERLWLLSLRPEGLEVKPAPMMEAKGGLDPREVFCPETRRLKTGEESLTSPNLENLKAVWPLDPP
As to conditions: protein: recombinant; tags: N-terminal GST; dsDNA, one strand shown. The method in brief: as §1

The next experiment addresses T8, ETS2 (Homo sapiens, UniProt P15036 1-469).
T8 sequence: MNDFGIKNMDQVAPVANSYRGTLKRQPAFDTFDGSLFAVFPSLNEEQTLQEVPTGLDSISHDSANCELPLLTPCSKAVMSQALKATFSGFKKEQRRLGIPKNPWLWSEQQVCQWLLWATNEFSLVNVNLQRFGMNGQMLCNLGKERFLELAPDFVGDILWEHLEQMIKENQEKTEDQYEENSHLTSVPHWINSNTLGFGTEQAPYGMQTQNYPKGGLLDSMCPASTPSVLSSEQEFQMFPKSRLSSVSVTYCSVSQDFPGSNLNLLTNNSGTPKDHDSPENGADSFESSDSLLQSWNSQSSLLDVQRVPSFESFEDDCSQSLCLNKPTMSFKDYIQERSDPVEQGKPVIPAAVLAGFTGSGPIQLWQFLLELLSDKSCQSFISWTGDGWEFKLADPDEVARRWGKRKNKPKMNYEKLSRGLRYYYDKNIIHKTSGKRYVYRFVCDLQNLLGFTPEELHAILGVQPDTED
As to conditions: protein: recombinant; tags: N-terminal GST; dsDNA, one strand shown. The essentials:
as §1

For a further experiment, the target named is T9, SPDEF (Homo sapiens, UniProt O95238 1-335).
T9 sequence: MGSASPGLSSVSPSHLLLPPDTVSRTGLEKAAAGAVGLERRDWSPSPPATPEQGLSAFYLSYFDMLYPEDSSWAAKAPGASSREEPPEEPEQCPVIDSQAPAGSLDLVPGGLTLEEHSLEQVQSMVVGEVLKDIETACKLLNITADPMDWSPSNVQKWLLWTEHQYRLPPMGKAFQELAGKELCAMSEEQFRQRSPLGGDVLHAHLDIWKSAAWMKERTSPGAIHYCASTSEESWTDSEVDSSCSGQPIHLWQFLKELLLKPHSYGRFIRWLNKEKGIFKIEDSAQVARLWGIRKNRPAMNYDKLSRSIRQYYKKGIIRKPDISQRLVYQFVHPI
As to conditions: protein: recombinant; tags: N-terminal GST; dsDNA, one strand shown. The method in brief:
as §1

A further experiment deals with T10, ETV7 (Homo sapiens, UniProt Q9Y603 1-341).
T10 sequence: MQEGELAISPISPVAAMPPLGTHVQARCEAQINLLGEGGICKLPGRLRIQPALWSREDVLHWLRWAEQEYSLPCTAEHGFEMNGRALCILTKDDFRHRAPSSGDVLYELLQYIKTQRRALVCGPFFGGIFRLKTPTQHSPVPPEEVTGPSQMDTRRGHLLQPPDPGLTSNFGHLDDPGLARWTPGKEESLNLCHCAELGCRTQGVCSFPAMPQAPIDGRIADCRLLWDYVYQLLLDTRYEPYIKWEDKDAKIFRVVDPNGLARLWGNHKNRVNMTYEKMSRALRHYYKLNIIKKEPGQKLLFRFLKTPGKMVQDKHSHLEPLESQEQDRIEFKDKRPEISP
The following applies: protein: recombinant; tags: N-terminal GST; dsDNA, one strand shown. The essentials: as §1

Another experiment concerns the target T11, ELF5 (Homo sapiens, UniProt Q9UKW6-2 1-255).
T11 sequence: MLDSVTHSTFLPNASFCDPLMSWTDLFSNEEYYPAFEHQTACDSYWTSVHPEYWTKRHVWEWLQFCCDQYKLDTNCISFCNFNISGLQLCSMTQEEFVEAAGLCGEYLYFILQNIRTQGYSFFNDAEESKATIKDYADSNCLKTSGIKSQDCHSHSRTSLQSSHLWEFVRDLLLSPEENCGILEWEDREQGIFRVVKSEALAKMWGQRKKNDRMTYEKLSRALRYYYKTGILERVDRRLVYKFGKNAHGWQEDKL
The following applies: protein: recombinant; tags: N-terminal GST; dsDNA, one strand shown. The essentials:
as §1

The next experiment concerns the target T12, ETV3 (Homo sapiens, UniProt P41162-2 1-143).
T12 sequence: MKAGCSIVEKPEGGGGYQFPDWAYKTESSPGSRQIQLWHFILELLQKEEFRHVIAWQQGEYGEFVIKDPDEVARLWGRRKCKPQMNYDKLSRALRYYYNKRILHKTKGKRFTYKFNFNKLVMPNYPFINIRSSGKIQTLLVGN
As to conditions: protein: recombinant; tags: N-terminal GST; dsDNA, one strand shown. The essentials:
as §1

For a further experiment, the target named is ETV6 (Homo sapiens, UniProt P41212 1-452). As to conditions: protein: recombinant; tags: N-terminal GST; dsDNA, one strand shown. The method in brief:
as §1

Chain of HSF1 (Q00613 whole entry): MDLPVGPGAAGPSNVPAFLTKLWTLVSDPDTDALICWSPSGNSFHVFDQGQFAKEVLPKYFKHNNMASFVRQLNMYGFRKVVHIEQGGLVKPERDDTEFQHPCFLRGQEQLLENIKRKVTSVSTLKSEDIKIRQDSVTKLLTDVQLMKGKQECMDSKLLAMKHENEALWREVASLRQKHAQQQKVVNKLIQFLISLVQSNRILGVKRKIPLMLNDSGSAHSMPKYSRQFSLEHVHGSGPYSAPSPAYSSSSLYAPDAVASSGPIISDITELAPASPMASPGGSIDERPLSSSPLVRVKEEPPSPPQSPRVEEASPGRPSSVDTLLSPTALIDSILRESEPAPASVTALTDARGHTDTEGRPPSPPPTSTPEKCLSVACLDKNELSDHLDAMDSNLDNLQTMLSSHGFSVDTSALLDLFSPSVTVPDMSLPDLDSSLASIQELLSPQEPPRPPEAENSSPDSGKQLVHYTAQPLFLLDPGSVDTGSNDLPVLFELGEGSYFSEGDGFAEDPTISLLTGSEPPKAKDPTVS
Chain of ETV6 (P41212 whole entry): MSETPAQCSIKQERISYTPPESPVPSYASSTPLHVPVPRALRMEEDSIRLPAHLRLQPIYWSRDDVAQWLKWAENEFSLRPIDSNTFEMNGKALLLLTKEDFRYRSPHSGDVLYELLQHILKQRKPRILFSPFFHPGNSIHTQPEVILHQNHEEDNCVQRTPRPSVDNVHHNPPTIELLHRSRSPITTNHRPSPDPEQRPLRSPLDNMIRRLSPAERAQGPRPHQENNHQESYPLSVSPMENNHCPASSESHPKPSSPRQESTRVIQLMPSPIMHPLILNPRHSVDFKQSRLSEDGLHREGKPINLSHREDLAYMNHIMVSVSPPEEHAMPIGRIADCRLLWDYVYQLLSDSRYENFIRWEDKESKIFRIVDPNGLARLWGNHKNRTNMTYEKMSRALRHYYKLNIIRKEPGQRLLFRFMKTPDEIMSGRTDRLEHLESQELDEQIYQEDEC
Chain of ETV1 (P50549 whole entry): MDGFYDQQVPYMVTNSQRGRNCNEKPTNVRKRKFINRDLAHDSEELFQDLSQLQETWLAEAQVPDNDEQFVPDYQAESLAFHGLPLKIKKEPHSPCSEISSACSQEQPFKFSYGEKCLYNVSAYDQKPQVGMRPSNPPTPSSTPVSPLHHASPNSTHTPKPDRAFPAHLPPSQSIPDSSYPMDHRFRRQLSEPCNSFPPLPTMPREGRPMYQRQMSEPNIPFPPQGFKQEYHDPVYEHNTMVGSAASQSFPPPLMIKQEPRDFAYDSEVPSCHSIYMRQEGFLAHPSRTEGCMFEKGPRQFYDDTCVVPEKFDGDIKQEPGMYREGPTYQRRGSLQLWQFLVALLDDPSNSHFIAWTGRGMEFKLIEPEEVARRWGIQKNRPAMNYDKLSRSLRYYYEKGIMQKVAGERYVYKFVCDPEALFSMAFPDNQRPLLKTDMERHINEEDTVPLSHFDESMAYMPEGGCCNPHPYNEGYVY
Chain of CRX (O43186 whole entry): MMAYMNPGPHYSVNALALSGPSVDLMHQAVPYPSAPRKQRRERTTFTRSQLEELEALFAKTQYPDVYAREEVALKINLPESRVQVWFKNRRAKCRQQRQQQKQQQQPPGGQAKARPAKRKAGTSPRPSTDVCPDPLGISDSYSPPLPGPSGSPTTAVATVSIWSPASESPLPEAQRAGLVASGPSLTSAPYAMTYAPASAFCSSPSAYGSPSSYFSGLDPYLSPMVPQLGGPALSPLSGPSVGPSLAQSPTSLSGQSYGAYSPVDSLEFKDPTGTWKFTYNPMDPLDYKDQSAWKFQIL
Chain of ELF4 (Q99607 whole entry): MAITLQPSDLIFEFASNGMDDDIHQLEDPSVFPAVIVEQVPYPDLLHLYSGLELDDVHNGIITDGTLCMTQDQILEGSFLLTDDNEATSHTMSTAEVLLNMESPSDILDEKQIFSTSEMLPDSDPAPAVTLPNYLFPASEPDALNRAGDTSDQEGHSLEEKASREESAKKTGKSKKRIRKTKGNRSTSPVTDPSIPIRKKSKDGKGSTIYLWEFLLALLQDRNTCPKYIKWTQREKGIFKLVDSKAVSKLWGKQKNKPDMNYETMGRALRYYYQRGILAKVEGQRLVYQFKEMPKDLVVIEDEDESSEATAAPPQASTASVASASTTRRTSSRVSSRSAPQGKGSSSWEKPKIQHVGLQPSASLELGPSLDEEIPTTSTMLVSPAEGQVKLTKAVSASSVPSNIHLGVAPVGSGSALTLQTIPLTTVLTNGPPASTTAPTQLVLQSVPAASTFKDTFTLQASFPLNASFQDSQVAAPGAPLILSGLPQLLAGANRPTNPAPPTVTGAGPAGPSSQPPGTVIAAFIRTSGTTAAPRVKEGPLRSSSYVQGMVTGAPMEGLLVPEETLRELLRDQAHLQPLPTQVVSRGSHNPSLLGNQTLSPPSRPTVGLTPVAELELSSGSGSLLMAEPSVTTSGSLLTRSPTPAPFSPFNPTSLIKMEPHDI

As to TCCTGC, the binding signal with FEV was 1.62 fold enrichment (6-mer frequency, TF over GST control); with ETV5, 1.83 fold enrichment (6-mer frequency, TF over GST control); with HSF1, 1.25 fold enrichment (6-mer frequency, TF over GST control); in the experiment with SPIC, 1.68 fold enrichment (6-mer frequency, TF over GST control); in the experiment with ELF4 it was 1.56 fold enrichment (6-mer frequency, TF over GST control); with ELK4, 1.36 fold enrichment (6-mer frequency, TF over GST control). Further, the binding signal with ETV2 was 1.49 fold enrichment (6-mer frequency, TF over GST control); with ELF3 it was 1.75 fold enrichment (6-mer frequency, TF over GST control); in the experiment with CRX it was 1.26 fold enrichment (6-mer frequency, TF over GST control); with ETV1, 1.6 fold enrichment (6-mer frequency, TF over GST control); in the experiment with ERF it was 1.43 fold enrichment (6-mer frequency, TF over GST control); in the experiment with ETV3L, 1.71 fold enrichment (6-mer frequency, TF over GST control). In addition, the binding signal was 1.65 fold enrichment (6-mer frequency, TF over GST control) with ETS2; 1.98 fold enrichment (6-mer frequency, TF over GST control) with SPDEF; 1.69 fold enrichment (6-mer frequency, TF over GST control) with ETV7; 2.12 fold enrichment (6-mer frequency, TF over GST control) with ELF5; 1.73 fold enrichment (6-mer frequency, TF over GST control) with ETV3; 1.77 fold enrichment (6-mer frequency, TF over GST control) with ETV6.
